Assay results: PubChem BioAssay (NCI)
About 83,000 compounds went through this panel and 20% of them were active in at least one assay; those are over-represented in the sample as a whole.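 Plates (96-well) were seeded with cells, treated with compound at one concentration, and incubated for 48 hours before percent growth was determined.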 Unmarked numbers belong to inactive results. The source made the active and inactive calls. The calls were made as follows: active = growth percent below 10; inactive = the rest.

Tests used:
Experiment in all cases: NCI-60 one-dose screen, 48 h (100 = growth as untreated, 0 = no growth, -100 = all killed)
Details in all cases: 10 µM unless noted
RPMI-8226 leukemia = tested on: RPMI-8226 leukemia
OVCAR-8 ovarian = tested on: OVCAR-8 ovarian
OVCAR-5 ovarian = tested on: OVCAR-5 ovarian
OVCAR-4 ovarian = tested on: OVCAR-4 ovarian
SK-OV-3 ovarian = tested on: SK-OV-3 ovarian
OVCAR-3 ovarian = tested on: OVCAR-3 ovarian
HS 578T breast = tested on: HS 578T breast
NCI/ADR-RES ovarian = tested on: NCI/ADR-RES ovarian
IGROV1 ovarian = tested on: IGROV1 ovarian

Row | SMILES | growth (RPMI-8226 leukemia) | growth (OVCAR-8 ovarian) | growth (OVCAR-5 ovarian) | growth (OVCAR-4 ovarian) | growth (SK-OV-3 ovarian) | growth (OVCAR-3 ovarian) | growth (HS 578T breast) | growth (NCI/ADR-RES ovarian) | growth (IGROV1 ovarian)
1 | O=C1NC(=O)c2c1c1c3ccccc3ccc1c1[nH]c3ccc(Br)cc3c21 | -19.9% (active) | 14.7% | 29.7% | 10.3% | 31% | 8.73% (active) | 78.4% | 3.52% (active) | 
2 | COc1ccc(-c2nc(SCC(C)C)nc(N/N=C\c3ccc(F)cc3)c2C#N)cc1 | 98.2% | 96.3% | 95.6% | 8.96% (active) | 112% | 70.5% | 62.4% | 84.2% | 80.5%
3 | O=C1Nc2ccccc2/C1=C\c1nc(-c2ccccc2F)n2ccccc12 | 44.6% | 5.14% (active) | 47.8% | -34.4% (active) | -0.955% (active) | 6.22% (active) | 12% | 9.77% (active) | 2.99% (active)
4 | C[C@H](NC(=O)[C@@H](C)N)[C@H](Oc1ccc2c(cnn2-c2ccc(F)cc2)c1)c1ccc2c(c1)OCCO2 | 20.7% | 57.8% | 64.7% | 60.7% | 49.2% | 55.8% | 64.8% | 57.6% | 40.9%
5 | O=C1N(Cc2ccccc2Cl)c2ccccc2C12NN=C(c1cccc(Cl)c1)S2 (stereo not given) | 30.5% | -23.5% (active) | 9.45% (active) | -13.9% (active) | -5.89% (active) | 4.87% (active) | 3.21% (active) | -17% (active) | 20.2%
6 | COCCn1c(-c2csc(-c3cn(C)c4ccc(OC)cc34)n2)cc2cccnc21 | 65.4% | 59.7% | 79.9% | 55.9% | 65.2% | 65.5% | 58.5% | 46.4% | 94.5%
7 | Cc1cc(Cl)ccc1NC(=O)c1cc2ccccc2cc1O | 6.82% (active) | 7.81% (active) | 30.5% | 22% | 36.7% | -3.47% (active) | -7.72% (active) | 4.6% (active) | 17.9%
8 | COc1cc(NC(C)CCCNC(C)C)c2ncccc2c1OC (stereo not given) | 87.7% | 91.3% | 91.4% | 76.1% | 96.3% | 70% | 91.9% | 85.4% | 75.9%
9 | CO[C@H]1/C=C(/C)CCC[C@H](C)[C@H](O)[C@@H](C)C(=O)C(C)(C)[C@@H](O)CC(=O)O[C@@H]1/C(C)=C/c1csc(C)n1 | 14.2% | 26.7% | 34.6% | 63.7% | 5.27% (active) |  | -21.3% (active) | -36.7% (active) | 12.8%
10 | CC(C)(C)n1cc(-c2ccnc(NCCNS(=O)(=O)c3cccc4ccccc34)c2)c(-c2cccc(F)c2)n1 | -31.8% (active) | 7.39% (active) | -15% (active) | -0.264% (active) | 6.65% (active) | -68.6% (active) | -35.7% (active) | -9.97% (active) | 4.03% (active)
11 | CC(=O)OC[C@]12CCC(C)(C)C[C@H]1[C@@]1(O)[C@H](O)C[C@@H]3[C@@]4(C)CCCNC(C)(C)[C@@H]4CC[C@@]3(C)[C@]1(C)CC2 | 107% | 111% | 102% | 120% | 111% | 119% | 110% | 113% | 107%
12 | C/C(=N/O)c1ccc(F)cc1 | 85.5% | 86.5% | 80.1% | 95.3% | 85.2% | 132% | 95.6% | 77.7% | 84.5%
13 | COc1cc2c(c(OC)c1OC)C(=O)CC(c1cccc(NC(=O)c3ccc(Br)cc3)c1)O2 (stereo not given) | -4.85% (active) | 14.1% | 95.4% | 53.9% | 74.7% | 46.5% | 71% | 8.47% (active) | 45.9%
14 | O=C(c1cc2ccccc2o1)c1nn(-c2ccccc2)/c(=N/N=Cc2cn(-c3ccccc3)nc2-c2cc3ccccc3oc2=O)s1 |  | 97.5% | 105% | 93.3% | 127% | 100% | 99.8% | 96.5% | 99.1%
15 | O=C(Nn1c2c(sc1=Nc1ccccc1)C(=O)c1ccccc1C2=O)c1cc2ccc1CCc1ccc(cc1)CC2 | 75.2% | 62.2% | 110% | 69.4% | 76.3% | 64.8% | 78.9% | 70.2% | 48.8%
16 | O=C1/C(=C/c2ccc(Cl)c(Cl)c2)CN(C(=O)C(Cl)Cl)C/C1=C\c1ccc(Cl)c(Cl)c1 | -27.9% (active) | 0.621% (active) | -69.1% (active) | -16.8% (active) | 25.2% | -97.9% (active) | -5.11% (active) | 3.64% (active) | -74.3% (active)
17 | COc1ccc(-c2cn(-c3cc(OC)c(OC)c(OC)c3)c(=O)n2C(C)=O)cc1 | 95.9% | 94.5% | 84.5% | 84.9% | 104% | 109% | 93.4% | 98.5% | 77.7%
18 | COc1cc2c(c(OC)c1OC)CCC(c1cccc(C(=O)Nc3cccc(Br)c3)c1)O2 (stereo not given) | 50% | 81.1% | 81.3% | 55% | 78% | 74.7% | 66.7% | 79.6% | 81.8%
19 | Cc1ccc(/C=C2\CN(C(=O)OC(C)(C)C)C/C(=C\c3ccc(C)cc3)C2=O)cc1 | -25.8% (active) | 25% | 112% | 65.4% | 104% | 7.18% (active) | 59.6% | 76.3% | 69.3%
20 | CN1CCN(c2ccc(C(=O)Nc3cccc(C#Cc4cccc5[nH]nc(N)c45)c3)cc2C(F)(F)F)CC1 |  | -14.5% (active) | -43.1% (active) | -0.309% (active) | -42.6% (active) | -17.9% (active) | -26% (active) | -24.7% (active) | -56.5% (active)

Row | SMILES | growth (RPMI-8226 leukemia) | growth (OVCAR-8 ovarian) | growth (OVCAR-5 ovarian) | growth (OVCAR-4 ovarian) | growth (SK-OV-3 ovarian) | growth (OVCAR-3 ovarian) | growth (HS 578T breast) | growth (NCI/ADR-RES ovarian) | growth (IGROV1 ovarian)
21 | CN1C(=O)/C(=C/c2cn(-c3ccccc3)nc2-c2ccccc2)SC1=S | 108% | 105% | 106% | 106% | 109% | 121% | 100% | 98.1% | 
22 | Cn1cc(-c2csc(-c3c[nH]c4ccc(Br)cc34)n2)c2cnccc21 | -40.3% (active) | -60.5% (active) | -95.7% (active) | -84.8% (active) | -95.5% (active) | -91.9% (active) | -60.5% (active) | -69.2% (active) | -77.8% (active)
23 | Oc1c(Cl)cc(Cl)cc1/C=N/Nc1nnc(N/N=C/c2cc(Cl)cc(Cl)c2O)c2ccccc12 | 0.393% (active) | 17.4% | 40.4% | 8.13% (active) | 29.3% | 14.1% | 31.6% | 1.78% (active) | 13.1%
24 | Oc1ccc(CN2CCC(N3CCCCC3)CC2)c2cccnc12 | 19.4% | 25% | 47.2% | 22.7% | 16% | 28.8% | 27.6% | 30.8% | 25.4%
25 | Cc1ccccc1NC(=O)c1sc2nc(C)c(C(=O)/C=C/c3ccccc3)cc2c1N | -24.7% (active) | 6.75% (active) | 20.8% | 51.3% | 82% | -5.72% (active) | 10% (active) | 1.11% (active) | 10.3%
26 | O=[N+]([O-])c1ccc(S(=O)(=O)N2CCN(C3=NS(=O)(=O)c4ccccc4N3c3ccccc3)CC2)cc1 | 58.7% | 93.1% | 95% | 99.8% | 102% | 94.4% | 109% | 92.9% | 97%
27 | CC(=O)N1N=C(c2ccc(Nc3nc(Nc4ccc(Cl)cc4)nc(Nc4ccc(Cl)cc4)n3)cc2)CC1c1ccco1 (stereo not given) | 34.5% | 83.2% | 105% | 97.3% | 124% | 104% | 114% | 93.5% | 89.4%
28 | O=C(Cn1cc(CN2C(=O)c3ccccc3S2(=O)=O)nn1)Nc1nc2ccccc2s1 | 107% | 102% | 101% | 100% | 79% | 102% | 110% | 97.6% | 93.4%
29 | CC(C)(C)n1cc(-c2ccnc(NCCNS(=O)(=O)c3cccc(F)c3)c2)c(-c2ccccc2)n1 | 61% | 87.9% | 105% | 72.7% | 102% | 101% | 92.9% | 89.5% | 97.2%
30 | COc1ccccc1NC(=O)Cn1cc(CN2CCN(c3ccnc4cc(Cl)ccc34)CC2)nn1 | 50.9% | 93.4% | 82.9% | 94.1% | 86.6% | 101% | 88.5% | 91.5% | 90.6%
31 | COc1ccc2cc(C(=O)c3coc4ccc(O)cc34)ccc2c1 | 91.5% | 106% | 103% | 97.6% | 77.2% | 100% | 112% | 99.8% | 85.2%
32 | Cc1ccc(-c2nc3nc(-c4ccc(F)cc4)nc(N4CCNCC4)c3o2)cc1 | -47.2% (active) | -50.1% (active) | -14.6% (active) | -77.1% (active) | 107% | -94.7% (active) | -5.74% (active) | -19.1% (active) | 42%
33 | Cc1cc2c(O)c(-c3cc(Cl)ccc3Cl)c3sc(=O)oc3c2cc1C | 38.3% | 68.1% | 106% | 24.5% | 76.3% | 29.8% | 76.4% | 85.3% | 76.5%
34 | Cc1nn(-c2ccccc2)c(Oc2ccccn2)c1-c1nc2ccccc2s1 | 97.5% | 102% | 93.4% | 98.7% | 97.5% | 102% | 110% | 98.1% | 90.6%
35 | CS(=O)(=O)c1cccc(-c2c(-c3cccc(OS(N)(=O)=O)c3)nc3sccn23)c1 | 113% | 95.2% | 99.8% | 101% | 121% | 106% | 103% | 103% | 97.9%
36 | CCN(CC)C(=S)SC(SC(=S)N(CC)CC)C(=O)c1nnn(-c2ccc([N+](=O)[O-])cc2)c1C | 90.8% | 101% | 106% | 104% | 112% | 98.4% | 113% | 99.8% | 71.2%
37 | COc1ccc(C2c3sc4c(F)cccc4c3Oc3nc[nH]c(=O)c32)cc1 (stereo not given) | 69.3% | 89% | 83.6% | 85.4% | 97.4% | 88.5% | 83.1% | 84.4% | 45.7%
38 | CC1(C)CCC(S(=O)(=O)c2ccc3c(c2)/C(=N\O)c2cc(S(=O)(=O)N4CCC(O)(c5cccc(C(F)(F)F)c5)CC4)ccc2-3)CC1 | -52.5% (active) | -73% (active) | -80.3% (active) | -92.6% (active) | -99.6% (active) |  | -56.4% (active) | 61% | -32.1% (active)
39 | Cc1ccc(C(C(N)=O)C(C(N)=O)c2ccccc2)cc1 (stereo not given) | 95.4% | 103% | 114% | 115% | 114% | 114% | 124% | 122% | 105%
